PubChem BioAssay (NCI)
About 79,000 compounds went through this panel and 15% of them were active in at least one assay; those are over-represented in the sample as a whole. Active and inactive are the calls of the source. No stated cut-off is given here; in the data, active means growth inhibition above about 70%; inactive means the rest.

Assays:
[1] = NCI Yeast Anticancer Drug Screen. Data for the rad52 strain (AID 147);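 further: 0% = growth of vehicle-treated control cultures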; conditions: S. cerevisiae rad52 mutant growth inhibition, active compounds read high
Outline: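 Vehicle-treated cultures served as the reference for growth inhibition of compound-exposed yeast bearing a DNA repair mutation.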

[2] = NCI Yeast Anticancer Drug Screen. Data for the wt1 strain (AID 149);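 further: 0% = growth of vehicle-treated wt1 cultures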; conditions: S. cerevisiae wt1 strain (SPY 50644) growth inhibition, active compounds read high
Outline: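 wt1 strain grown with compound or vehicle; inhibition taken from the growth difference.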

[3] = NCI Yeast Anticancer Drug Screen. Data for the rad50EPP+ strain (AID 151);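 further: 0% = growth of vehicle-treated control cultures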; conditions: S. cerevisiae rad50 mutant strain, active compounds read high
Outline: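 In this screen, rad50EPP+ yeast were exposed to compounds. Growth inhibition was scored against vehicle-treated controls.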

[4] = NCI Yeast Anticancer Drug Screen. Data for the mgt1 strain (AID 153); conditions: S. cerevisiae mgt1 mutant growth inhibition, active compounds read high
Outline: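 mgt1 strain exposed; growth vs vehicle control recorded as inhibition.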

[5] = NCI Yeast Anticancer Drug Screen. Data for the rad50 strain (AID 155);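 further: 0% = growth of vehicle-only cultures of the same strain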; conditions: S. cerevisiae rad50 strain growth inhibition, active compounds read high
Outline: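 DNA repair mutant yeast, compound exposure, growth read-out; inhibition is taken relative to vehicle.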

[6] = NCI Yeast Anticancer Drug Screen. Data for the mec2-1 strain (AID 157); conditions: S. cerevisiae mec2-1 strain, active compounds read high
Outline: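 Vehicle-treated cultures served as reference for growth inhibition of compound-exposed mec2-1 yeast.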

[7] = NCI Yeast Anticancer Drug Screen. Data for the rad14 strain (AID 159);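 further: 0% = growth of vehicle-treated control cultures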; conditions: S. cerevisiae rad14 strain growth inhibition, active compounds read high
Outline: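 DNA repair-defective yeast, compound-exposed; % growth inhibition derived by comparison with vehicle-treated controls.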

[8] = NCI Yeast Anticancer Drug Screen. Data for the sgs1 mgt1 strain (AID 161);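 further: 0% = growth of cultures given vehicle only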; conditions: S. cerevisiae sgs1 mgt1 strain, active compounds read high
Outline: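 Mutant yeast exposed to compound; growth scored against vehicle-only wells.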

[9] = NCI Yeast Anticancer Drug Screen. Data for the CLN2oe strain (AID 163);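 further: 0% = growth of vehicle-only control cultures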; conditions: S. cerevisiae CLN2oe strain, active compounds read high
Outline: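 Inhibition relative to vehicle-treated yeast is reported. Cells: strain with genetic alteration in cell-cycle control, grown with compound.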

[10] = NCI Yeast Anticancer Drug Screen. Data for the cln2 rad14 strain (AID 165);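 further: 0% = growth equal to vehicle treated cultures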; conditions: S. cerevisiae cln2 rad14 strain, active compounds read high
Outline: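 Each compound was tested on cln2 rad14 yeast. Inhibition of growth was calculated against vehicle-exposed controls.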

[11] = NCI Yeast Anticancer Drug Screen. Data for the bub3 strain (AID 167); conditions: S. cerevisiae bub3 mutant strain, active compounds read high
Outline: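 In this screen, a yeast mutant lacking normal mitotic checkpoint function is challenged with compound. Relative growth versus vehicle gives the inhibition value.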

[12] = NCI Yeast Anticancer Drug Screen. Data for the wt2 strain (AID 169);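 further: 0% = growth of vehicle-treated yeast cultures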; conditions: S. cerevisiae wt2 strain growth inhibition, active compounds read high
Outline: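 Inhibition of yeast growth was determined after compound treatment, normalised to controls receiving only vehicle.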

[13] = NCI Yeast Anticancer Drug Screen. Data for the mlh1 strain (AID 171);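 further: 0% = growth of vehicle-treated control cultures of the same strain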; conditions: S. cerevisiae mlh1 strain growth inhibition, active compounds read high
Outline: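 Vehicle-normalised growth inhibition of a repair- or checkpoint-altered yeast strain following compound treatment.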

[14] = NCI Yeast Anticancer Drug Screen. Data for the sgs1 strain (AID 173);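 further: 0% = growth of vehicle-only control cultures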; conditions: S. cerevisiae sgs1 mutant, active compounds read high
Outline: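 Screen format: yeast with repair or checkpoint alterations, compound exposure, growth read relative to vehicle.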

[15] = NCI Yeast Anticancer Drug Screen. Data for the mlh1 rad18 strain (AID 175); conditions: S. cerevisiae mlh1 rad18 strain growth inhibition, active compounds read high
Outline: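 Vehicle-treated cultures served as the reference for growth inhibition in a yeast strain carrying DNA damage repair alterations exposed to each compound.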

[16] = NCI Yeast Anticancer Drug Screen. Data for the rad18 strain (AID 177); conditions: S. cerevisiae rad18 mutant growth inhibition, active compounds read high
Outline: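 Test articles were incubated with altered yeast defective in DNA damage repair. Results are given as inhibition of growth versus vehicle.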

[17] = at 5.0 µM (retest, dose inferred, filed as 0.5)
[18] = at 50.0 µM (retest, dose inferred, filed as 5.0)

Measured: growth inhibition

Cc1ccc(C)c(C(=N)c2ccccc2Cc2ccccc2)c1
active: [1]; at 11.0 µM 70% | [1]; at 33.0 µM 94% | [1]; at 100.0 µM 97% | [2]; at 33.0 µM 90% | [2]; at 100.0 µM 97% | [3]; at 33.0 µM 84% | [3]; at 100.0 µM 94% | [4]; at 11.0 µM 75% | [4]; at 33.0 µM 94% | [4]; at 100.0 µM 97% | [5]; at 11.0 µM 71% | [5]; at 33.0 µM 92% | [5]; [18] 96% | [5]; at 50.0 µM 98.4% | [5]; at 100.0 µM 95% | [6]; at 11.0 µM 72% | [6]; at 33.0 µM 95% | [6]; [18] 94% | [6]; at 50.0 µM 97.3% | [6]; at 100.0 µM 97% | [7]; at 33.0 µM 93% | [7]; at 100.0 µM 98% | [8]; [18] 94% | [8]; at 50.0 µM 97.5% | [9]; at 33.0 µM 95% | [9]; at 100.0 µM 98% | [10]; [18] 93% | [10]; at 50.0 µM 93.4% | [11]; at 11.0 µM 77% | [11]; at 33.0 µM 96% | [11]; [18] 97% | [11]; at 50.0 µM 97.4% | [11]; at 100.0 µM 95% | [12]; at 11.0 µM 78% | [12]; at 33.0 µM 93% | [12]; at 100.0 µM 97% | [13]; at 11.0 µM 80% | [13]; at 33.0 µM 92% | [13]; at 100.0 µM 98% | [14]; at 11.0 µM 86% | [14]; at 33.0 µM 95% | [14]; at 100.0 µM 97% | [15]; [18] 94% | [15]; at 50.0 µM 98.2% | [16]; at 33.0 µM 94% | [16]; at 100.0 µM 96%
inactive: [1]; at 1.2 µM -5% | [1]; at 3.7 µM 17% | [2]; at 1.2 µM -3% | [2]; at 3.7 µM 10% | [2]; at 11.0 µM 35% | [3]; at 1.2 µM -4% | [3]; at 3.7 µM 2% | [3]; at 11.0 µM 31% | [4]; at 1.2 µM -3% | [4]; at 3.7 µM 37% | [5]; at 1.2 µM -1% | [5]; at 3.7 µM 7% | [5]; [17] 60% | [6]; at 1.2 µM 2% | [6]; at 3.7 µM 12% | [6]; [17] 0% | [7]; at 1.2 µM 0% | [7]; at 3.7 µM 31% | [7]; at 11.0 µM 52% | [8]; [17] 62% | [9]; at 1.2 µM -3% | [9]; at 3.7 µM 6% | [9]; at 11.0 µM 47% | [10]; [17] 18% | [11]; at 1.2 µM 7% | [11]; at 3.7 µM 29% | [11]; [17] 13% | [12]; at 1.2 µM -1% | [12]; at 3.7 µM 42% | [13]; at 1.2 µM 0% | [13]; at 3.7 µM 35% | [14]; at 1.2 µM 8% | [14]; at 3.7 µM 60% | [15]; [17] 45% | [16]; at 1.2 µM -3% | [16]; at 3.7 µM 20% | [16]; at 11.0 µM 67%

CCCC/C=C1\CCC(CN2CCCC2)C1=O (stereo not drawn)
active: [1]; at 100.0 µM 79% | [3]; at 100.0 µM 76% | [4]; at 100.0 µM 95% | [5]; at 50.0 µM 83% | [5]; at 100.0 µM 79% | [6]; at 100.0 µM 85% | [7]; at 33.0 µM 82% | [7]; at 100.0 µM 93% | [8]; at 50.0 µM 78.2% | [9]; at 33.0 µM 70% | [9]; at 100.0 µM 79% | [10]; at 50.0 µM 73.3% | [11]; [18] 81% | [11]; at 50.0 µM 80.7% | [11]; at 100.0 µM 94%
inactive: [1]; at 1.2 µM -18% | [1]; at 3.7 µM -24% | [1]; at 11.0 µM -10% | [1]; at 33.0 µM 17% | [2]; at 1.2 µM -10% | [2]; at 3.7 µM -17% | [2]; at 11.0 µM 9% | [2]; at 33.0 µM 16% | [2]; at 100.0 µM 26% | [3]; at 1.2 µM -4% | [3]; at 3.7 µM -6% | [3]; at 11.0 µM -8% | [3]; at 33.0 µM 10% | [4]; at 1.2 µM 21% | [4]; at 3.7 µM 21% | [4]; at 11.0 µM 39% | [4]; at 33.0 µM 62% | [5]; at 1.2 µM 7% | [5]; at 3.7 µM 25% | [5]; [17] 40% | [5]; at 11.0 µM 20% | [5]; at 33.0 µM 40% | [5]; [18] 44% | [6]; at 1.2 µM 0% | [6]; at 3.7 µM 7% | [6]; [17] 4% | [6]; at 11.0 µM 27% | [6]; at 33.0 µM 23% | [6]; [18] 35% | [6]; at 50.0 µM 59.2% | [7]; at 1.2 µM 28% | [7]; at 3.7 µM 44% | [7]; at 11.0 µM 66% | [8]; [17] 18% | [8]; [18] 51% | [9]; at 1.2 µM 28% | [9]; at 3.7 µM 48% | [9]; at 11.0 µM 49% | [10]; [17] 39% | [10]; [18] 55% | [11]; at 1.2 µM 1% | [11]; at 3.7 µM 33% | [11]; [17] 50% | [11]; at 11.0 µM 39% | [11]; at 33.0 µM 63%
